Shown are actives, neighbours in structure and some others; about 1.2% of the full set was active somewhere.
Efflux pump mplx – antifungal efflux pump inhibition, Nile Red retention. 330,000 compounds, 0.44% hits. S. cerevisiae Candida pump triplex. AID 485275. inhibition, % at 10 µM;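 active = plate passing quality check with inhibition over a set limit, or well fluorescence over plate mean plus 4 SD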;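 note: Nile Red retained in pooled yeast measured as flow cytometry median fluorescence; higher means more Nile Red kept so more efflux inhibition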
NCOA1 inh – human NCOA1 inhibition; Q15788; inhibition, % at 3.6 µM; 360,000 compounds, 0.12% hits; HEK293 GAL4-SRC1 luciferase reporter, luminescence;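 active = inhibition above the campaign mean plus 3 SD, with each screening campaign given its own cutoff, cut at about 60% in these data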
SRC2 inh – human SRC2 (NCOA2) inhibition; Q15596; HEK293 GAL4-SRC2 luciferase reporter, luminescence; inhibition, % at 9 µM; 370,000 compounds, 0.17% hits; AID 651957;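 active = inhibition above the mean inhibition of all tested compounds plus 3 SD, set per campaign, cut at about 52% in these data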
NR2F2 inh – NR2F2 (human) inhibition, primary screen; P24468; HEK293T NGFI-A luciferase reporter, luminescence; inhibition, % at 8.6 µM; 370,000 compounds, 0.7% hits;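 active = inhibition above a per-plate cutoff, mean inhibition of test wells between control levels plus 3 SD, cut at about 38% in these data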;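 note: cells cotransfected with COUP-TFII expression vector driving the NGFI-A reporter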
NR5A2 inv ag – suppresses constitutive activity of human LRH-1; AID 602396; inhibition, % at 3.6 µM; HEK293T StAR-luciferase reporter, LRH-1 transfected, 24 h; 360,000 compounds, 0.13% hits; O00482;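 active = inhibition above the mean inhibition of all tested compounds plus 3 SD, cut at about 73% in these data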
SRC3 inh – inhibits human SRC3 coactivator. inhibition, % at 3.6 µM. Q9Y6Q9. 360,000 compounds, 0.17% hits. HEK293 GAL4-SRC3 luciferase reporter, luminescence;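 active = inhibition above a per-campaign cutoff, the mean of all compounds plus 3 SD, cut at about 60% in these data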;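 note: higher means less SRC3-driven luciferase light from the GAL4 reporter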
Cmpd fluor yeast – flagged as fluorescent in efflux inhibitor counter-screen | AID 588517 | shares compounds with Efflux pump mplx | fluorescence ratio to DMSO, % at 10 µM | S. cerevisiae AD/pABC3, compound fluorescence, flow cytometry | 1,700 compounds, 4% hits;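 active = fluorescence ratio to DMSO above its plate's cutoff, the plate mean ratio plus 5 SD, cut at about 210% in these data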;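 note: unstained yeast with no Nile Red so the signal is compound autofluorescence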
Mdr1 pump inh – inhibitors of Candida albicans Mdr1 efflux pump; inhibition, % at 10 µM; S. cerevisiae AD/CaMDR1, Nile Red efflux, flow cytometry; 1,700 compounds, 1% hits; shares compounds with Efflux pump mplx; in the data active = inhibition above about 26%;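 note: higher means more Nile Red retained so more efflux inhibition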
CaCdr2 efflux inh – inhibitors of Candida albicans Cdr2 efflux pump | AID 588520 | S. cerevisiae AD/CaCDR2, Nile Red retention, flow cytometry | Nile Red retention ratio vs DMSO, % at 10 µM | 1,700 compounds, 4% hits | shares compounds with Efflux pump mplx; in the data active = Nile Red retention ratio vs DMSO above about 190%;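 note: higher ratio means more blocking of Cdr2 efflux of the dye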
CaCdr1 efflux inh – inhibitors of Candida albicans Cdr1 efflux pump | shares compounds with Efflux pump mplx | AID 588522 | inhibition, % at 10 µM | 1,700 compounds, 1% hits | S. cerevisiae AD/CaCDR1, Nile Red efflux, flow cytometry;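 active = inhibition above the screen-wide mean plus twice its standard deviation, cut at about 32% in these data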
A number is an active result; 0 = inactive; - = no result given.

SMILES	Efflux pump mplx	NCOA1 inh	SRC2 inh	NR2F2 inh	NR5A2 inv ag	SRC3 inh	Cmpd fluor yeast	Mdr1 pump inh	CaCdr2 efflux inh	CaCdr1 efflux inh
Cc1cccc(NC(=O)C2CCCN(c3nc(C)cc(C)n3)C2)c1 (centres undefined)	0	0	-	-	0	0	-	-	-	-
COc1cc(/C=C/C(=O)OCC(=O)NC2CCCCCCC2)ccc1O	0	0	0	0	0	0	-	-	-	-
COCCNC(=O)c1sc2ncn(CC(=O)N3CCCCC3)c(=O)c2c1C	1.8	0	0	0	0	0	0	0	0	0
Cc1ccc2c(c1)CCCN2C(=O)C1CCCO1 (centres undefined)	14.4	0	-	-	0	0	0	0	0	0
CC(C(=O)NC1CCCC1)n1c(C2CC2)nc2ccccc21 (centres undefined)	-	-	0	0	0	-	-	-	-	-
Cc1cccc(C)c1OCc1cc(C(=O)NC2CCC2)no1	0	0	0	0	0	0	-	-	-	-
COc1cccc(CNc2nc(NCc3ccccc3)nc3ccsc23)c1	-	0	0	0	0	0	-	-	-	-
CCNS(=O)(=O)c1ccc2c(c1)NCC2	12	0	0	0	0	0	0	0	0	0
Nc1nonc1-n1nnc(C(=O)N/N=C/c2c(Cl)cccc2Cl)c1CSC1=NCCS1	0	0	0	0	0	0	0	0	0	0
Cc1ccc(-n2c(C)cc(/C([O-])=C(/C(=S)Nc3ccc(F)c(Cl)c3)[n+]3ccccc3)c2C)cc1	0.9	0	0	0	0	0	0	0	0	0
CC(C)Cn1c(SCC(=O)c2ccc(Cl)s2)nnc1-c1ccco1	1.1	0	0	0	0	0	0	0	0	0
COc1cccc(NC(=S)N2CCN(c3ccccn3)CC2)c1	16	0	0	0	0	0	0	0	0	0
CCOC(=O)c1nn(-c2ccccc2)c(=O)c(C#N)c1C	1.0	0	0	0	0	0	0	0	0	0
COC(=O)c1ccc(CCc2cc(O)ccc2O)cc1	-	0	-	-	0	0	-	-	-	-
COc1ccc(NC(=O)CSc2nnc(Cc3cccs3)n2-c2ccc(C)cc2)cc1	0	0	-	-	0	0	0	0	0	0
CC(C)(CNC(=O)/C=C/c1ccc(F)cc1)CNC(=O)/C=C/c1ccc(F)cc1	13	0	0	0	0	0	0	0	0	0
CN(C)/C=C/C1=C([N+](=O)[O-])C(c2cccc([N+](=O)[O-])c2)NC(=O)N1 (centres undefined)	0	0	0	0	0	0	-	-	-	-
O=S(=O)(NCc1ccccc1)c1ccccc1NCc1ccc(Cl)cc1	0	0	0	0	0	0	-	-	-	-
O=S1(=O)CCC(NC(=S)Nc2ccc3ccccc3c2)C1 (centres undefined)	0	0	0	0	0	0	-	-	-	-
COC(=O)c1ccc(S(=O)(=O)NCc2ccc(OC)cc2)n1C	2.5	0	0	0	0	0	0	0	0	0
Clc1ccccc1CSc1snnc1-c1ccccc1	0	0	0	0	0	0	-	-	-	-
N#CC(C#N)=C1C=C2C=C(N3CCOCC3)CCC2CC1 (centres undefined)	-	0	0	0	0	0	0	0	206	0
S=C(Nc1cccc(Cl)c1)N1CCN(c2ccccn2)CC1	0	0	0	0	0	0	-	-	-	-
COc1cc(/C=N/NC(=O)COc2ccc(C)cc2)ccc1OC(=O)c1cccs1	2.1	0	0	0	0	0	0	0	0	0
COc1ccc(CCN(C)CC(=O)Nc2ccc(F)c(Cl)c2)cc1OC	0	0	0	0	0	0	-	-	-	-
CCCOc1ccc(-c2c(C(=O)N/N=C/c3ccccc3)nnn2-c2nonc2N)cc1	0	0	0	0	0	0	0	0	0	0

Assay outcomes as filed in PubChem BioAssay.
